Source: PubChem BioAssay
This is a sample that favours compounds with a hit; in the whole collection about 10% have one here.
G9a block – blocks human histone lysine methyltransferase G9a; G9a H3K9 monomethylation, AlphaScreen, 2 h; Potency, µM (doses to about 102 µM), usual class: inhibitors; hit rate 8.8% among 350,000; AID 504332; also: nearly all actives have a fitted effect of over 75% in size
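Signal arises when biotinylated H3K9 peptide, once monomethylated, bridges streptavidin donor and antibody-captured acceptor beads. Enzyme at 20 nM was preincubated 15 min with test compounds; peptide 500 nM and SAM 20 uM then reacted for 2 h.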
HP1b binding inh – blocks HP1-beta chromodomain binding to methylated histone tails; AlphaScreen HP1-beta / biotin-H3K9me3 peptide binding; Potency, µM (top dose mostly 114 µM), usual class: inhibitors; hit rate 0.56% among 390,000; AID 540317; also: nearly all actives have a fitted effect of over 70% in size
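HP1-beta protein (50 nM final) preincubated 30 min at room temperature with biotinylated H3(1-18)K9me3 peptide (50 nM) in PBS pH 7.4, 0.01% Tween-20, then compound added for 30 min. AlphaScreen streptavidin donor/nickel chelate acceptor beads (10 ug/mL final), 30 min dark, luminescence read.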
L3MBTL1 block – blocks human L3MBTL1; hit rate 0.66% among 230,000; Q9Y468; AlphaScreen L3MBTL1–H3K9me1 peptide binding; AID 485360; Potency, µM (series often up to 57.1 µM), actives largely listed as inhibitors; also: nearly all actives have a fitted effect of over 60% in size
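AlphaScreen proximity signal between nickel-chelate acceptor and streptavidin donor beads (final 10 ug/mL) reports binding of 50 nM L3MBTL1 to 75 nM biotin-H3 K9me1 peptide; complex incubated with compounds 30 min at room temperature; cefsulodin titration as control.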
JMJD2A Tudor – blocks the human JMJD2A Tudor domain | hit rate 4.4% among 390,000 | AlphaScreen JMJD2A-Tudor / H3K4me3 peptide binding | O75164 | Potency, µM (highest dose often 114 µM), hits mostly inhibitors; also: nearly all actives have a fitted effect of over 50% in size
BAZ2B block – BAZ2B (human) inhibition | Potency, µM (series often up to 114 µM), most hits filed as inhibitors | AlphaScreen BAZ2B-H3K14Ac peptide displacement | Q9UIF8 | hit rate 4.4% among 360,000; also: nearly all actives have a fitted effect of over 60% in size
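Protein-peptide AlphaScreen: BAZ2B 50 nM, b-H3K14Ac 50 nM, 1x PBS pH 7.4 + 0.01% Tween-20. Preincubation 30 min RT; cpd 30 min RT (top 110 uM); beads 20 min RT, light-protected.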
GLS inhibitor – blocks human kidney-isoform glutaminase activity | O94925 | GLS enzymatic activity, qHTS titration | Potency, µM (titrated, usually from 45.5 µM), usual class: inhibitors | hit rate 0.21% among 410,000 | AID 624170
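Assay buffer: 45 mM KH2PO4 pH 8.2, 0.02% Tween-20. hKGA acts on L-glutamine (1 mM solution added); product glutamate is reported by an oxidase/peroxidase Amplex Red coupling, with fluorescence taken at baseline and 30 min.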
A number is an active result; - = inactive; ? = inconclusive; . = no result given; ! = repeats disagree; [ ] = dose if it differs, or a comment. Calls follow the shape of the dose curve; as a rule, active = well fitted curve in the direction sought with a large enough effect; inconclusive = small, poorly fitted or top-dose-only effect, or another doubt; inactive = no such curve, though single readings can be large; an effect the other way counts as inactive or inconclusive.

SMILES | G9a block | HP1b binding inh | L3MBTL1 block | JMJD2A Tudor | BAZ2B block | GLS inhibitor
O=S(=O)(c1ccc2c(c1)OCCO2)N1CCN(S(=O)(=O)c2cccc(Cl)c2F)CC1 | . | . | . | - | . | .
O=C(CCN1C(=O)c2cccc([N+](=O)[O-])c2C1=O)Nc1nccs1 | 40µM | - | - | - | - | -
Cc1nn(-c2ccccc2)cc1C(c1c(N)[nH]c(=S)[nH]c1=O)c1c(N)[nH]c(=S)[nH]c1=O | 32µM | - | - | -[11.4 µM] | - | -
O=C(c1ccccn1)N(Cc1ccco1)C1(C(=O)NC2CCCC2)CCCCC1 | - | - | . | - | - | -
O=C(c1cccs1)N1CCCc2cc(NS(=O)(=O)c3ccc(Br)cc3)ccc21 | - | - | . | - | - | -
COc1ccc(N/C(C)=C/C(=S)Nc2ccccc2)cc1 | - | - | - | - | - | 12.6µM
OC1=C(O)c2nc3cc(F)ccc3nc21 | 40µM | - | . | - | - | -
CC1CCc2nc3ccc(S(=O)(=O)N4CCC(C(=O)NC(C)c5ccccc5)CC4)cc3c(C(=O)O)c2C1 (stereo unspecified) | 50.1µM | - | . | - | ? | -
COc1ccc(C(=O)Nc2nc(-c3ccccn3)cs2)cc1S(=O)(=O)N1CCOCC1 | . | - | ? | 25µM | . | -
COc1ccc(CCN(C)Cc2cccc3ccccc23)cc1OC | -[0.501 µM] | - | -[2.29 µM] | - | - | -
COc1ccc(C(=O)CC(=O)c2ccccc2O)cc1 | -[0.501 µM] | - | -[2.29 µM] | - | - | -
O=c1ccc2cc(S(=O)(=O)N3CCN(c4ccccc4F)CC3)ccc2o1 | - | - | . | - | - | -
O=C1NC(=O)/C(=C\c2ccc(Br)o2)S1 | 44.7µM | - | . | ? | - | -
COc1ccc(S(=O)(=O)N(c2onc(C)c2Cl)S(=O)(=O)c2ccc(OC)c(OC)c2)cc1OC | ? | - | - | 25µM | 79µM | -
O=C(NCCc1ccc(Cl)cc1)c1ccc(CSCc2cccc(Cl)c2)o1 | - | - | . | - | - | -
Oc1ccc(-c2nc(-c3ccc(F)cc3)c(-c3ccncc3)[nH]2)cc1 | 13µM! | - | - | ? | ? | -
c1ccc(Nc2nc(N3CCOCC3)nc(N3CCOCC3)n2)cc1 | ? | - | - | - | - | -
CCc1cc(/C(Cc2ccccn2)=N\Nc2ccccc2)c(O)cc1O | 2.51µM | ? | - | ? | 50.1µM | -
CC(C)c1cc(CNC(=O)c2ccc(OC3CCN(Cc4ccccn4)CC3)cc2)on1 | ? | - | . | 45µM | 56µM | -
Cc1ccc(-c2nc3c(c(=O)[nH]c(=O)n3Cc3ccccc3)n2Cc2ccccc2)o1 | 10µM | - | - | - | - | -
O=C(Cn1ncc2c3ccccc3n(Cc3cccc(Cl)c3)c2c1=O)Nc1ccc(F)cc1F | - | - | . | ? | ? | -
Cc1cc(NC(=O)CN2CCC(C)CC2)no1 | 3.55µM | ? | - | 5.01µM | . | -
O=C(Cc1n[nH]c(=O)c2ccccc12)Nc1cc(Cl)ccc1-n1cncn1 | - | - | - | - | - | -
CC(=O)O[C@H]1C[C@@H]2CCC3C(CC[C@@]4(C)[C@H]3C[C@H]([N+]3(C)CCCCC3)[C@@H]4OC(C)=O)[C@@]2(C)C[C@@H]1[N+]1(C)CCCCC1 (stereo partly specified) | -[12.7 µM] | . | . | . | . | .
COc1cc(OC)cc(C(=O)NNC(=S)NC2CC2)c1 | 56µM | - | - | - | - | ?
SMILES | G9a block | HP1b binding inh | L3MBTL1 block | JMJD2A Tudor | BAZ2B block | GLS inhibitor
CC1=C(C(N)=O)C(c2ccc(C(C)C)cc2)n2nc(SCc3ccccc3F)nc2N1 (stereo unspecified) | - | - | . | - | - | -
O=Nc1c(O)n(Cc2ccc(Cl)cc2Cl)c2ccccc12 | ? | - | - | ? | 44.7µM | -
Cc1cccc(NC(=O)CN2C(=O)CCSc3ccc(S(=O)(=O)N4CCOCC4)cc32)c1C | - | - | . | 50µM | - | -
Cc1cc(N2CCN(C)CC2)nc2ccc(NC(=S)N3CCN(c4ccccn4)CC3)cc12 | 50.1µM | - | . | ? | ? | -
CCC1CCc2sc(C(=O)OCC(=O)N(CCOC)c3c(N)n(Cc4ccccc4)c(=O)[nH]c3=O)cc2C1 (stereo unspecified) | 28µM | - | - | - | - | -
CCC(Oc1ccc(F)cc1)C(=O)Nc1nc(-c2ccc(F)cc2)ns1 (stereo unspecified) | - | - | . | - | - | -
CCCC1C(c2ccco2)NC(c2ccco2)CC1(C)O (stereo unspecified) | 6.31µM | ? | - | 3.55µM | . | -
CC(C)(C)CC(C)(C)N1CNC(=S)NC1 | 45µM | - | - | - | - | -
O=C(CCl)Nc1c2c(nn1-c1ccccc1)CSC2 | - | - | . | 45µM | - | -
Cc1ccccc1OCC(=O)N(Cc1ccc(N(C)C)cc1)C1CCS(=O)(=O)C1 (stereo unspecified) | 32µM | - | - | ? | - | -
CC(=O)NCCCN(Cc1ccc(Cl)c(Cl)c1)c1ccc(Br)cn1 | . | - | . | - | . | .
Cc1ccc(CSC2=Nc3ccccc3C3=NC(CCC(=O)NCCc4ccccc4)C(=O)N23)cc1 (stereo unspecified) | ? | - | . | - | - | -
N#Cc1cc2ccccc2nc1SCC(=O)NC1CC1 | 50µM | - | . | - | - | -
CC(=O)NC(=S)Nc1ccc(NC(=O)COc2ccc(C(C)C)cc2)cc1 | ? | - | - | - | ? | -
Cc1ccc(CNc2ncnc3ccc(-c4ccc5c(c4)OCO5)cc23)s1 | . | . | . | - | . | .
COC(=O)c1sc(S(=O)(=O)NC(C)C(=O)O)c(C(=O)OC)c1C (stereo unspecified) | ? | - | - | - | - | -
CC1(C)Oc2ccc3ccc(=O)oc3c2/C(=C/N)C1=O | - | - | - | - | - | -
Cc1ccc(NC(=O)N2CCN(Cc3nc4ccc(C)cc4o3)CC2)c(Cl)c1 | - | - | . | - | - | -
Cc1ccc(CCNC(=O)c2cnc3c(C)cccn3c2=O)cc1 | - | - | . | - | - | -
CN(C)c1ccc(N2CC(C)(C)C2=O)cc1 | 10µM | - | - | - | - | -
Cc1ccc2c(c1)N(C(=O)Nc1cccc(C)c1C)CCO2 | - | - | . | ? | - | -
CCCC(=O)Nc1nnc(S(=O)(=O)N2CCCCCC2)s1 | 13µM | ? | - | 20µM! | 14µM! | -
O=C(NC1CCCCC1)C(c1ccncc1)N(C(=O)Cn1nnc(-c2cccs2)n1)C1CCCC1 (stereo unspecified) | 22µM | - | - | - | - | -
CC(C)CC(=O)Nc1ccc(Nc2ccccc2)cc1 | 20µM | - | - | - | ? | -
COc1ccc(-c2n[nH]c(=S)n2Cc2ccco2)cc1 | ? | - | . | 14µM | - | -
O=C(CC1N=C2c3ccccc3N=C(SCc3ccc(Cl)cc3)N2C1=O)NCc1ccco1 (stereo unspecified) | 50µM | - | - | ? | ? | -
O=[N+]([O-])c1ccc(NNC(=S)Nc2ccc(F)cc2)cc1 | ? | ? | - | 50.1µM | 44.7µM | -
CCc1ccc(CN(Cc2ccco2)C(=O)c2cc(-c3ccc(C)c(F)c3)on2)cc1 | - | - | . | - | ? | -
